Arbovirus inh = blocks arbovirus infection | 200,000 compounds, 0.37% hits | arbovirus infection cell-based antiviral screen | inhibition, % at 10 µM; in the data active = inhibition above about 30%
p97 inhibitor = blocks human p97 ATPase activity; P55072; recombinant p97 ATPase, Kinase-Glo ATP luminescence, 3 h; inhibition, % at 8 µM; 220,000 compounds, 0.42% hits; in the data active = inhibition above about 15%
S1P4 antagonist = blocks the human S1P4 receptor | 220,000 compounds, 0.26% hits | inhibition, % at 4.98 µM | O95977 | S1P4-expressing cells, antagonist mode, reporter read-out; in the data active = inhibition above about 29%
S1P3 antag = blocks the human S1P3 receptor. Q99500. AID 485. 170,000 compounds, 0.27% hits. inhibition, % at 4.98 µM. CHO S1P3 NFAT-BLA reporter, FRET fluorescence, antagonist mode;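 active = inhibition above the plate cutoff, the mean inhibition of test wells on that plate plus 3 SD, cut at about 28% in these data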;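 also: cells challenged with S1P at its EC80 of 0.8 µM; blue over green emission ratio from cleaved BLA substrate after 4 h stimulation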
Target sequence (Q99500 whole entry, looked up): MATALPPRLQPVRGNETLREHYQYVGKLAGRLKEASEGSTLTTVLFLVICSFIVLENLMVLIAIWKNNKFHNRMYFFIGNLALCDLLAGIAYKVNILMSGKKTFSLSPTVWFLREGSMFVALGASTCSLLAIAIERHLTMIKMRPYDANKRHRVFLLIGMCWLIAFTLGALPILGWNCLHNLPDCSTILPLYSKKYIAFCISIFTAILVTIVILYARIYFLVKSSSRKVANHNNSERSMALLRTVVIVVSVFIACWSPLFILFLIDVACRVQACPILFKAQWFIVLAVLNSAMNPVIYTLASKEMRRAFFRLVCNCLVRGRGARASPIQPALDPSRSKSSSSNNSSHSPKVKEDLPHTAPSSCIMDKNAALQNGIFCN
DTT redox prof = compounds producing H2O2 with reducing agent – biochemical, NIH compound library profiling, artefact control for MLSCN library redox annotation, primary screen. AID 878. 200,000 compounds, 0.03% hits. DTT-dependent redox cycling H2O2, phenol red/HRP absorbance; 100% = 100 µM peroxide control, 0% = buffer. activation, % at 10 µM;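 active = activation of at least 50% relative to the plate's high and low controls in the primary single-dose screen; inactive = activation below 50%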;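 also: compound incubated with DTT at 0.8 mM final as the reducing agent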
S1P4 agonist = agonists of human S1P4 receptor; O95977; S1P4-expressing cell line, agonist reporter assay; activation, % at 4.98 µM; 220,000 compounds, 0.35% hits; AID 1509; in the data active = activation above about 11%
Large screens that a line does not name were inactive; ! = repeats disagree. In the library only some 1.6% were active in any assay of this set; here they are far more common.

Cc1ccc(NC(=S)NNC(=O)C2CC2c2ccc(C)cc2)cc1 (stereo unspecified)	none (no result: S1P3 antag)
CCc1cc2c(=O)c(-c3cscn3)coc2c(CN(C)C)c1O	Arbovirus inh 38.5 (no result: S1P3 antag)
COc1ccc(Nc2ncc3c(n2)CC(c2ccccc2)CC3=O)cc1 (stereo unspecified)	S1P3 antag 53.1
CCCN1C(=O)/C(=C/c2c(N3CCNC(=O)C3CC(=O)OC)nc3c(C)cccn3c2=O)SC1=S (stereo unspecified)	p97 inhibitor 14.6 (no result: Arbovirus inh, DTT redox prof)
COc1ccc(C(C)NC(=O)c2ccc([N+](=O)[O-])cc2)cc1OC (stereo unspecified)	none
O=c1[nH][nH]c2c(N=Cc3ccccc3O)ccc(F)c12	p97 inhibitor 40.4 (no result: Arbovirus inh, DTT redox prof)
C/C(CC(=O)Nc1ccc2c(c1)OCO2)=N\NC(=O)OC(C)(C)C	none
Cc1ccc2nc(-c3ccc(NS(=O)(=O)c4ccccc4)cc3)sc2c1	none
Cc1ccc(S(=O)(=O)N2CCN(c3ccnc4cc(Cl)ccc34)CC2)cc1C	Arbovirus inh 30
CNC(=O)c1c(NC(=O)c2cccc(N3C(=O)CCC3=O)c2)sc2c1CCCC2	none (no result: Arbovirus inh, DTT redox prof)
C=CCC(CC=C)(NC(=O)c1ccccc1C)c1ccccc1	none (no result: S1P3 antag)
Cc1csc(NC(=O)c2ccc(C)c(S(=O)(=O)N3CCOCC3)c2)n1	none
CCc1nc(N)c(C#N)c(-c2ccncc2)c1C	none
COCCn1c(SCc2nc3scc(-c4ccc(Cl)cc4)c3c(=O)[nH]2)nnc1-c1cccc(C)c1	Arbovirus inh 32.5
O=C(NCc1ccc2c(c1)OCO2)c1ccc(N2C(=O)C3CCCCC3C2=O)cc1 (stereo unspecified)	none (no result: S1P3 antag)
CCCc1cc(C(=O)Nc2cc(Br)ccc2O)no1	Arbovirus inh 35.1
CCN(CC(=O)NC1CCS(=O)(=O)C1)c1nc(-c2ccccc2)nc2ccccc12 (stereo unspecified)	S1P3 antag 93.5
O=C(O)C(Cc1ccccc1)N1C(=O)/C(=C/C=C/c2ccco2)SC1=S (stereo unspecified)	p97 inhibitor 27.1 (no result: Arbovirus inh, DTT redox prof)
CCC(=O)Nc1cccc(-n2nnnc2SCC(=O)N2CCCCC2)c1	none
CCCC(=O)Nc1nc(-c2ccc(Cl)s2)cs1	none
Cc1csc(NC(=O)c2c(O)c3c(n(CC(C)C)c2=O)CCCC3)n1	Arbovirus inh 55.1
COc1cc(Cc2cnc(N)nc2N)cc(OC)c1OC	S1P4 agonist 18!
CCOC(=O)c1cc2sc(C)cc2n1C(C)C(=O)OCC (stereo unspecified)	S1P3 antag 76
CCn1c(/C=C/Nc2ccccc2)[n+](CC)c2cc(Cl)c(Cl)cc21	none
Cc1cccc(C)c1-n1c(SCC(=O)N2CC(=O)Nc3ccccc32)nc2ccccc2c1=O	none
O=C(O)CC1(CC(=O)NCc2cc(F)cc3c2OCOC3)CCCCC1	none (no result: Arbovirus inh, DTT redox prof)
O=C(Nc1ccc(N2CCCC2)c(Cl)c1)c1ccco1	none
Cc1ccnc(NC(=O)c2c(O)c3ccccc3n(C)c2=O)c1	none (no result: Arbovirus inh, p97 inhibitor, S1P4 antagonist, DTT redox prof, S1P4 agonist)
COC(=O)C1CC(=O)c2sccc2C1 (stereo unspecified)	none
COc1ccc(-c2csc(Nc3ccc(C)cn3)n2)cc1OC	Arbovirus inh 52.6
COc1cc(/C=N/Nc2ccccc2)ccc1OC(=O)c1cccs1	none
CCOCCCNC(=S)NCCNc1nc2c(C)cccc2cc1C#N	Arbovirus inh 31 (no result: S1P3 antag)
CCOC(=O)C1CCN(C(=O)c2ccco2)CC1	S1P3 antag 69.2
CC(C)CCN(C(=S)NC(=O)C1CCCCC1)c1c(N)n(Cc2ccccc2)c(=O)[nH]c1=O	Arbovirus inh 31.8
O=C(O)c1cccc(-n2cccc2/C=C2/NC(=O)N(c3ccc(Cl)cc3)C2=O)c1	Arbovirus inh 32, p97 inhibitor 18
O=c1[nH]n2c(=O)c3c([nH]c2c1N=Nc1cccc(C(F)(F)F)c1)CCCC3	Arbovirus inh 36.6 (no result: S1P3 antag)
O=C(CSc1ncccn1)N1CCN(S(=O)(=O)c2ccccc2)CC1	none (no result: Arbovirus inh, DTT redox prof)
COc1ccc2oc3cc(C)[n+]([O-])c(-c4ccc(C)cc4)c3c2c1	Arbovirus inh 46
O=C1NN(c2cccc(Br)c2)C(=O)/C1=C/c1ccc(-c2cc([N+](=O)[O-])ccc2O)o1	p97 inhibitor 35.4 (no result: Arbovirus inh, DTT redox prof)
O=C(COc1ccc(Cl)cc1)Nc1ncc([N+](=O)[O-])s1	Arbovirus inh 30
CCc1nnc(NC(=O)c2cc3ccccc3oc2=O)s1	Arbovirus inh 64.5
O=C(NCc1ccccc1F)C1CCN(C(=O)NCc2ccccc2)CC1	S1P3 antag 68
O=S(=O)(c1cc(Cl)ccc1Cl)N1CCN(Cc2ccc3c(c2)OCO3)CC1	S1P3 antag 86.5
Cc1cccc(NC(=O)c2sc(Cl)nc2C)c1C	none
O=C(NCc1cccnc1)NC1(c2ccccc2)CC1	S1P3 antag 76.6
COc1coc(C(O)C[N+](=O)[O-])cc1=O (stereo unspecified)	none
CCCC(=O)Oc1ccccc1C1SCc2cc(C)c(C)cc2CS1	Arbovirus inh 32 (no result: S1P3 antag)
Cc1cccc(CSC2=NCCN2C(=O)c2ccco2)c1	none
FC(F)(F)c1nnc2c(Sc3ccccc3)nc3ccccc3n12	none (no result: S1P3 antag)
CN1CCN(c2ccccc2NC(=O)c2sc3ccccc3c2Cl)CC1	none
CCc1cc(C(=O)O)c(NC(=O)C(c2ccccc2)c2ccccc2)s1	Arbovirus inh 34.7 (no result: S1P3 antag)
O=C(C1=C[C@@H](c2ccccc2)C[C@@H](OCCCCO)O1)N1CCOCC1	none
CC1(c2ccc([N+](=O)[O-])cc2)CC(C)(C)N(C(=O)c2ccccc2)c2ccccc21 (stereo unspecified)	Arbovirus inh 34
Cc1cc(N2CCN(S(=O)(=O)c3ccc(Cl)cc3)CC2)c2ccccc2n1	Arbovirus inh 36 (no result: S1P3 antag)
COc1ccc(CNC(=O)c2cc3c(=O)n4ccccc4nc3n(Cc3ccco3)c2=N)cc1	p97 inhibitor 34.9 (no result: Arbovirus inh)
O=C(CSc1nnc(NC(=O)C2CC2)s1)Nc1ccc(F)cc1	none
CCCCc1nc2ccccc2c(=O)n1NC(=O)c1c(O)c2ccccc2n(C)c1=O	none
COC(=O)NCC(c1cccnc1)N1CCN(c2ccccc2OC)CC1 (stereo unspecified)	none
Oc1ccc(O)c(Cc2nc3ccccc3s2)c1	p97 inhibitor 15
CC1=C(C#N)C(=O)N(C2CCS(=O)(=O)C2)C(=O)/C1=C\c1ccco1 (stereo unspecified)	p97 inhibitor 34 (no result: Arbovirus inh, DTT redox prof)
Cn1ccc(C(=O)Oc2ccc(C(=O)Nc3ccc(F)cc3F)cc2)n1	none
COc1ccc2c(c1)c(CCN1C(=O)c3ccccc3C1=O)cn2C(=O)c1ccco1	S1P3 antag 55.0
O=C1C/C(=C\c2c(F)cccc2Cl)N2CCC1CC2	none
O=C(c1ccco1)N1CCN(c2ccc(F)cc2)CC1	none
Cc1ccc(Nc2nc(-c3ccc(O)c(O)c3)cs2)nc1	none
CN(C)c1ccc(/C=C/c2ccc3c4ccccc4ccc3[n+]2-c2ccccc2)cc1	S1P3 antag 55
C/C(=N/NC(=O)c1ccncc1)c1cc2ccc(O)cc2oc1=O	S1P4 agonist 47.7
COc1cc(/C=C2\SC(=O)N(c3cccc(Cl)c3)C2=O)cc([N+](=O)[O-])c1O	none
CCOC(=O)C(C)Oc1cccc2c(=O)n(CC(=O)NCCc3ccccc3)ccc12 (stereo unspecified)	none (no result: Arbovirus inh, DTT redox prof)

Screening data as filed in PubChem.
